Source: PubChem BioAssay (EPA / NIEHS)
Active and inactive are the calls of the source. Rule for the calls: active = hit-call score of the fitted dose curve at least 0.9, where 1 is the maximum; inactive = score below 0.9.

Tests used:
[1] = CEETOX_H295R_TESTO: CeeTox H295R High-throughput Steroidogenesis Assay for Testosterone (TESTO) (AID 2283457); conditions: actives raise or lower the signal
In short: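 Testosterone synthesis is assessed in human adrenocortical H295R cells after 48 h of chemical exposure, using HPLC-MS/MS of extracted medium. Activity is fitted in both directions against DMSO control.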

[2] = read-out: Forkhead box O3 (FOXO3), FOXO3 (gene 2309); assay: LTEA_HepaRG_FOXO3: Life Technologies and Expression Analysis (LTEA) Assay for Forkhead box O3 (FOXO3) using HepaRG (AID 2283459); conditions: mRNA level, 48 h; actives raise or lower the signal
In short: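 Differentiated human HepaRG cells, 48 h post-plating, exposed in duplicate for 48 h in serum-free induction medium; 8-point half-log series from 100 uM in 0.5% DMSO. FOXO3 mRNA by TaqMan qRT-PCR, normalized to ACTB/GAPDH/POLR2A; bidirectional fit versus DMSO.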

[3] = read-out: ABC Transporter (ABCB1), ABCB1 (gene 5243); assay: LTEA_HepaRG_ABCB1: Life Technologies and Expression Analysis (LTEA) Assay for ABC Transporter (ABCB1) using HepaRG (AID 2283460); conditions: mRNA level, 48 h; actives raise or lower the signal
In short: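 HepaRG cells exposed in duplicate for 48 h in serum-free induction medium to eight half-log concentrations up to 100 uM in 0.5% DMSO. ABCB1 mRNA quantified by qRT-PCR, normalised to ACTB, GAPDH and POLR2A; fitted bidirectionally versus DMSO.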

[4] = read-out: growth arrest and DNA damage 45 (GADD45B), GADD45B (gene 4616); assay: LTEA_HepaRG_GADD45B: Life Technologies and Expression Analysis (LTEA) Assay for growth arrest and DNA damage 45 (GADD45B) using HepaRG (AID 2283461); conditions: mRNA level, 48 h; actives raise or lower the signal
In short: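 Values are bidirectional concentration-response fits against 0.5% DMSO controls. Underlying data: qRT-PCR mRNA levels in human HepaRG liver cells treated 48 h in serum-free induction medium, eight concentrations topping at 100 uM.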

[5] = read-out: ABC Transporter (ABCB11), ABCB11 (gene 8647); assay: LTEA_HepaRG_ABCB11: Life Technologies and Expression Analysis (LTEA) Assay for ABC Transporter (ABCB11) using HepaRG (AID 2283463); conditions: mRNA level, 48 h; actives raise or lower the signal
In short: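 Differentiated human HepaRG cells in serum-free induction medium, dosed in duplicate for 48 h. Eight-point half-log series from 100 uM in 0.5% DMSO; ABCB11 mRNA by qRT-PCR, normalized to ACTB, GAPDH, POLR2A, fitted bidirectionally versus DMSO.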

[6] = read-out: ABC Transporter (ABCC2), ABCC2 (gene 1244); assay: LTEA_HepaRG_ABCC2: Life Technologies and Expression Analysis (LTEA) Assay for ABC Transporter (ABCC2) using HepaRG (AID 2283464); conditions: mRNA level, 48 h; actives raise or lower the signal
In short: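 Gene expression of ABCC2 was determined by qRT-PCR in HepaRG cells exposed 48 h to chemicals (highest 100 uM, half-log dilutions). Activity was fitted in both directions relative to 0.5% DMSO vehicle.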

[7] = read-out: Broad substrate specificity ATP-binding cassette transporter ABCG2 (Homo sapiens) (UniProt Q9UNQ0); assay: LTEA_HepaRG_ABCG2: Life Technologies and Expression Analysis (LTEA) Assay for ABC Transporter (ABCG2) using HepaRG (AID 2283465); conditions: mRNA level, 48 h; actives raise or lower the signal
In short: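 Differentiated HepaRG cells were exposed for 48 h in serum-free induction medium to 8 half-log concentrations, top 100 uM, in 0.5% DMSO. ABCG2 mRNA was measured by qRT-PCR, normalized to ACTB, GAPDH and POLR2A, with bidirectional fitting versus DMSO.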

[8] = read-out: ATP-citrate lyase (ACLY), ACLY (gene 47); assay: LTEA_HepaRG_ACLY: Life Technologies and Expression Analysis (LTEA) Assay for ATP-citrate lyase (ACLY) using HepaRG (AID 2283466); conditions: mRNA level, 48 h; actives raise or lower the signal
In short: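 Differentiated HepaRG cells exposed 48 h in serum-free induction medium to eight half-log concentrations up to 100 uM in 0.5% DMSO, duplicates. Transcript measured by Fluidigm TaqMan qRT-PCR, normalized to ACTB, GAPDH, POLR2A; bidirectional fit versus DMSO.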

[9] = read-out: Alkaline Phosphatase, Placental (ALPP) gene, ALPP (gene 250); assay: LTEA_HepaRG_ALPP: Life Technologies and Expression Analysis (LTEA) Assay for Alkaline Phosphatase, Placental (ALPP) gene using HepaRG (AID 2283468); conditions: mRNA level, 48 h; actives raise or lower the signal
In short: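 Expression of ALPP was quantified by qRT-PCR against three housekeeping genes in human HepaRG cultures treated for 48 h with an eight-point concentration series up to 100 uM. Activity in either direction was fitted relative to 0.5% DMSO.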

[10] = read-out: Bcl-2 (BAD) gene, BAD (gene 572); assay: LTEA_HepaRG_BAD: Life Technologies and Expression Analysis (LTEA) Assay for Bcl-2 (BAD) gene using HepaRG (AID 2283469); conditions: mRNA level, 48 h; actives raise or lower the signal
In short: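 Differentiated HepaRG cells were exposed in duplicate in 0.5% DMSO for 48 h to eight-point half-log concentrations up to 100 uM. BAD mRNA was measured by Fluidigm TaqMan qRT-PCR, normalized to ACTB, GAPDH and POLR2A, and fitted bidirectionally against DMSO.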

[11] = read-out: Bcl-2 (BAX) gene, BAX (gene 581); assay: LTEA_HepaRG_BAX: Life Technologies and Expression Analysis (LTEA) Assay for Bcl-2 (BAX) gene using HepaRG (AID 2283470); conditions: mRNA level, 48 h; actives raise or lower the signal
In short: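 Differentiated HepaRG cells exposed 48 h in serum-free induction medium, eight half-log concentrations from 100 uM, in duplicate, 0.5% DMSO vehicle. BAX mRNA by TaqMan qRT-PCR, normalised to ACTB, GAPDH and POLR2A.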

[12] = read-out: adenosine kinase (ADK) gene, ADK (gene 132); assay: LTEA_HepaRG_ADK: Life Technologies and Expression Analysis (LTEA) Assay for adenosine kinase (ADK) gene using HepaRG (AID 2283471); conditions: mRNA level, 48 h; actives raise or lower the signal
In short: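 Following 48 h exposure of HepaRG cells in 0.5% DMSO (top concentration 100 uM, duplicate wells), ADK mRNA induction or suppression was measured by qRT-PCR, normalised to ACTB/GAPDH/POLR2A, and fitted bidirectionally relative to vehicle.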

[13] = read-out: Alpha-fetoprotein (AFP) gene, AFP (gene 174); assay: LTEA_HepaRG_AFP: Life Technologies and Expression Analysis (LTEA) Assay for Alpha-fetoprotein (AFP) gene using HepaRG (AID 2283472); conditions: mRNA level, 48 h; actives raise or lower the signal
In short: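 Differentiated human HepaRG cells exposed 48 h in serum-free induction medium, 8-point half-log series from 100 uM in 0.5% DMSO, duplicate. AFP mRNA by qRT-PCR, normalized to ACTB, GAPDH, POLR2A; bidirectional fit vs DMSO.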

[14] = read-out: BCL2L11 (gene 10018); assay: LTEA_HepaRG_BCL2L11: Life Technologies and Expression Analysis (LTEA) Assay for Bcl-2 (BCL2L11) gene using HepaRG (AID 2283473); conditions: mRNA level, 48 h; actives raise or lower the signal
In short: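 Cells were plated, cultured 48 h, switched to serum-free induction medium, then dosed in duplicate for 48 h at eight half-log concentrations up to 100 uM. Lysates underwent RNA isolation and TaqMan qRT-PCR; gain or loss versus DMSO was fitted.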

[15] = read-out: Apolipoprotein A-V (APOA5) gene, APOA5 (gene 116519); assay: LTEA_HepaRG_APOA5: Life Technologies and Expression Analysis (LTEA) Assay for Apolipoprotein A-V (APOA5) gene using HepaRG (AID 2283474); conditions: mRNA level, 48 h; actives raise or lower the signal
In short: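 Human liver HepaRG cells are treated 48 h with test chemicals (100 uM top, half-log dilutions, 0.5% DMSO). APOA5 mRNA induction or loss is measured by qRT-PCR relative to vehicle.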

[16] = read-out: Bcl-2 (BID) gene, BID (gene 637); assay: LTEA_HepaRG_BID: Life Technologies and Expression Analysis (LTEA) Assay for Bcl-2 (BID) gene using HepaRG (AID 2283476); conditions: mRNA level, 48 h; actives raise or lower the signal
In short: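 Gene expression by qRT-PCR in HepaRG cells after 48 h exposure, duplicate wells, eight half-log concentrations topping at 100 uM in 0.5% DMSO. Normalized to ACTB, GAPDH, POLR2A; bidirectional fitting relative to DMSO.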

[17] = read-out: growth arrest and DNA damage 45 (GADD45A), GADD45A (gene 1647); assay: LTEA_HepaRG_GADD45A: Life Technologies and Expression Analysis (LTEA) Assay for growth arrest and DNA damage 45 (GADD45A) using HepaRG (AID 2283458); conditions: mRNA level, 48 h; actives raise or lower the signal
In short: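 Differentiated HepaRG cells exposed 48 h in serum-free induction medium to 8 concentrations, top 100 uM in half-log steps, 0.5% DMSO. GADD45A mRNA quantified by qRT-PCR, normalized to ACTB, GAPDH and POLR2A; bidirectional fit versus DMSO.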

[18] = read-out: Apoptosis regulator Bcl-2 (Homo sapiens) (UniProt P10415); assay: LTEA_HepaRG_BCL2: Life Technologies and Expression Analysis (LTEA) Assay for Bcl-2 gene using HepaRG (AID 2283475); conditions: mRNA level, 48 h; actives raise or lower the signal
In short: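 Differentiated human HepaRG cells in serum-free induction medium exposed 48 h, in duplicate, to 8-point half-log series from 100 uM in 0.5% DMSO. BCL2 mRNA by qRT-PCR (TaqMan/Fluidigm), normalized to ACTB, GAPDH, POLR2A; bidirectional fit against DMSO.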

[19] = read-out: Peroxisomal acyl-coenzyme A oxidase 1 (ACOX1) gene, ACOX1 (gene 51); assay: LTEA_HepaRG_ACOX1: Life Technologies and Expression Analysis (LTEA) Assay for Peroxisomal acyl-coenzyme A oxidase 1 (ACOX1) gene using HepaRG (AID 2283467); conditions: mRNA level, 48 h; actives raise or lower the signal
In short: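 HepaRG cells, plated 48 h then switched to serum-free induction medium, were exposed in duplicate for 48 h to 8-point half-log concentrations up to 100 uM in 0.5% DMSO. ACOX1 mRNA was measured by qRT-PCR, normalized to ACTB/GAPDH/POLR2A, and fitted bidirectionally versus DMSO.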

[20] = read-out: ABC Transporter (ABCC3), ABCC3 (gene 8714); assay: LTEA_HepaRG_ABCC3: Life Technologies and Expression Analysis (LTEA) Assay for ABC Transporter (ABCC3) using HepaRG (AID 2283462); conditions: mRNA level, 48 h; actives raise or lower the signal
In short: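 Differentiated HepaRG liver cells receive test chemicals at eight concentrations (max 100 uM) for 48 h. Expression of ABCC3 is quantified by qRT-PCR against ACTB, GAPDH and POLR2A, and activity is fitted in both directions against the DMSO control.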

Measured: AC50

Chain of Broad substrate specificity ATP-binding cassette transporter ABCG2 (Homo sapiens) (Q9UNQ0 whole entry, looked up): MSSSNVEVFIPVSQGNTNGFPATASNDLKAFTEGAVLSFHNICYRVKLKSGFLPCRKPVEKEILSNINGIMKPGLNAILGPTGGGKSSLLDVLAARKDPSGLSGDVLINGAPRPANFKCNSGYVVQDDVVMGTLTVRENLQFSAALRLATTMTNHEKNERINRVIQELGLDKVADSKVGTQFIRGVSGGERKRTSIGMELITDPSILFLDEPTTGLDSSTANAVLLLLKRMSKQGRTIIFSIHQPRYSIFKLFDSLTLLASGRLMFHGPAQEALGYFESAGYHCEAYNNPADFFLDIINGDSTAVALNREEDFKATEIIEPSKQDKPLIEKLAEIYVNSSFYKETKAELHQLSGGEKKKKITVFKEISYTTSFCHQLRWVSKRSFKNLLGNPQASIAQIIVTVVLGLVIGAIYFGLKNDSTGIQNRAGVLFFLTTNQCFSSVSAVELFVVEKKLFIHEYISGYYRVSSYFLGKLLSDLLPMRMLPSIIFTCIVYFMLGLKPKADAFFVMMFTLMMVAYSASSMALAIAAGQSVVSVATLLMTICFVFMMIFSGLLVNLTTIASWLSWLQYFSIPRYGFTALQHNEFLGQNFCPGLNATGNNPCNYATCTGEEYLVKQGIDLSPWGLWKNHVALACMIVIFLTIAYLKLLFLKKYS
Chain of Apoptosis regulator Bcl-2 (Homo sapiens) (P10415 whole entry, looked up): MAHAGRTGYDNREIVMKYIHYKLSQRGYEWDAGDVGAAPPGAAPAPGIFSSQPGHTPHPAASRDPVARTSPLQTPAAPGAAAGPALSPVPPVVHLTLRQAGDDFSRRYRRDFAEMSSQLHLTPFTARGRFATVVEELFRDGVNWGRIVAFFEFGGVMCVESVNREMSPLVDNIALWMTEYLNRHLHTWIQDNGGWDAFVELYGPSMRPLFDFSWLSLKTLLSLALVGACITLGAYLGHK

Fc1ccccc1[C@@H](F)COC1CCC(Nc2ncnc3[nH]ncc23)CC1 (stereo not given in full)
active: [3] 50 µM | [4] 81.7 µM | [5] 71.1 µM | [6] 65.4 µM | [9] 23.1 µM | [11] 50 µM | [12] 50 µM | [13] 27.2 µM | [15] 50 µM
inactive: [1] | [2] | [7] | [8] | [10] | [14] | [16]

CNS(=O)(=O)c1cc(C(=O)N2CCC(CCN3C4CCC3CC(n3c(C)nc5ccccc53)C4)(c3cccc(F)c3)CC2)c(Cl)cc1F (stereo not given)
active: [5] 24.5 µM | [7] 17.1 µM | [8] 30.9 µM | [9] 14.5 µM | [13] 24.6 µM | [15] 30.5 µM | [18] 27.4 µM
inactive: [1] | [17] | [2] | [4] | [6] | [10] | [11] | [12] | [14] | [16]

CC1=CC(=O)CC(C)(C)C1
inactive: [17] | [2] | [3] | [4] | [5] | [6] | [7] | [8] | [19] | [9] | [11] | [12] | [13] | [14] | [15] | [16]

O=c1[nH]c2ccc(S(=O)CCN3CCC(Cc4ccc(F)cc4)CC3)cc2o1 (stereo not given)
active: [6] 50 µM | [7] 50 µM | [9] 64.7 µM | [13] 61.1 µM
inactive: [17] | [2] | [3] | [4] | [20] | [5] | [8] | [19] | [11] | [12] | [14] | [16]
